# TDP1 block: inhibitors of human tyrosyl-DNA phosphodiesterase TDP1. Q9NUW8. recombinant TDP1, AlphaScreen DNA substrate cleavage. Potency, µM (top dose mostly 130 µM), actives largely listed as inhibitors. 350,000 tested, 0.28% active; further: nearly all actives have a fitted effect of over 40% in size
#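 E. coli-derived human Tdp1, 1 nM final. Cpd preinc 15 min RT; substrate 15 nM final, 5 min RT; AS bead mix 10 ug/ml final, 10 min RT. Signal loss = tyrosine-FITC cleavage. No-enzyme wells = max signal.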
# BLM helicase inh: Bloom syndrome helicase (human) inhibition; P54132; recombinant BLM DNA unwinding, fluorescence dequenching; Potency, µM (doses to about 56.1 µM), usual class: inhibitors; 350,000 tested, 0.2% active; AID 2528; further: nearly all actives have a fitted effect of over 35% in size
# JMJD2E inh: blocks human JMJD2E demethylase activity | Potency, µM (top dose mostly 57.1 µM), hits mostly inhibitors | JMJD2E catalytic domain, FDH-coupled NADH fluorescence (FDH is formaldehyde dehydrogenase) | 230,000 tested, 1.6% active | B2RXH2 | AID 2147; active means well fitted inhibition curve with a large enough effect, not every such curve was filed as active; inconclusive means small, poorly fitted or top-dose-only effect, or another doubt; inactive means no such curve, though single readings can be large or run the other way; further: nearly all actives have a fitted effect of over 50% in size
# Target sequence (B2RXH2 1-337 limits assumed): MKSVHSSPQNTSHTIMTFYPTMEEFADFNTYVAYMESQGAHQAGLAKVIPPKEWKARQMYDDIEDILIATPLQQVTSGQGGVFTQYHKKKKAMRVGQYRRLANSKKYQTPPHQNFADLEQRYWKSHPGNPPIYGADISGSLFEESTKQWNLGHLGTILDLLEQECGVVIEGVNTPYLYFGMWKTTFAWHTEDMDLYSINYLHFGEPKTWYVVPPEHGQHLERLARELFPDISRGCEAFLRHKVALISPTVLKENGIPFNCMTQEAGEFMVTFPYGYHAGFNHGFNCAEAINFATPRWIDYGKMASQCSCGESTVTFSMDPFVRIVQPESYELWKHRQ
# RECQ1 helicase: inhibitors of human RECQ1 DNA helicase | P46063 | 240,000 tested, 0.54% active | AID 2549 | RECQ1 DNA unwinding, red fluorescence kinetic read | Potency, µM (titrated, usually from 57.3 µM), hits mostly inhibitors; further: nearly all actives have a fitted effect of over 30% in size
#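 RECQ1T1 50 nM; forked duplex (20 bp + 30-nt ss tails) 200 nM, ATP 2 mM final; pH 8.0, 2 mM MgCl2, 2.5 ug/ml poly(dI-dC); 15 min compound preincubation; discontinuous kinetic read over 2 h at RT.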
# L3MBTL1 block: inhibitors of human L3MBTL1; Q9Y468; AlphaScreen L3MBTL1–H3K9me1 peptide binding; Potency, µM (top dose mostly 57.1 µM), hits mostly inhibitors; 230,000 tested, 0.66% active; further: nearly all actives have a fitted effect of over 60% in size
#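 Displacement of a biotinylated histone H3(1-15) peptide monomethylated at Lys9 (75 nM) from L3MBTL1 (50 nM) was measured by AlphaScreen after a 30 min room-temperature compound incubation; cefsulodin titration served as intraplate control.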
# APE1 inh: inhibitors of human APE1 endonuclease; AID 2517; P27695; recombinant APE1, TAMRA/BHQ-2 abasic DNA cleavage fluorescence; Potency, µM (doses to about 65.8 µM), hits mostly inhibitors; 350,000 tested, 0.35% active; further: nearly all actives have a fitted effect of over 55% in size
# Target sequence (P27695 whole entry, looked up): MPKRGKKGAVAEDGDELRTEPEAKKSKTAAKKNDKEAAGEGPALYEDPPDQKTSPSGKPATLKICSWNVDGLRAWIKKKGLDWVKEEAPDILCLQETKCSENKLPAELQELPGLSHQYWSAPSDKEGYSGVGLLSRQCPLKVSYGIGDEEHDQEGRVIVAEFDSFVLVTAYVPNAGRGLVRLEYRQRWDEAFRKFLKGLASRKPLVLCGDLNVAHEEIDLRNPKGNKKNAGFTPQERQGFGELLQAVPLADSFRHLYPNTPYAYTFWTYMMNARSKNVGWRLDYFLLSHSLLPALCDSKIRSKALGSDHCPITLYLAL
#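 Measures dequenching upon AP-site incision of a 5'-TAMRA/3'-BHQ-2 THF-containing duplex, 50 nM; human APE1 0.75 nM after 15 min room-temperature exposure to compound; kinetic three-point read at one-minute spacing.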
# A number is an active result; – = inactive; ? = inconclusive; · = not tested or not shown; ! = not active in a repeat; [ ] = remark or other dose. The sample as a whole holds a higher share of hits than the screen did. Unless noted, the call rests on the fitted dose curve; in most records, active means well fitted curve in the direction sought with a large enough effect; inconclusive means small, poorly fitted or top-dose-only effect, or another doubt; inactive means no such curve, though single readings can be large; an effect the other way counts as inactive or inconclusive.
SMILES,TDP1 block,BLM helicase inh,JMJD2E inh,RECQ1 helicase,L3MBTL1 block,APE1 inh
Cc1c(N=Nc2c(O)[nH]c(=O)[nH]c2=O)c(=O)n(-c2ccccc2)n1C,–,–,3.5µM,–,–,–
Oc1ccc(C[C@H]2NCCc3cc(O)c(O)cc32)cc1O,·,–,·,·,·,–
C=CC=O,–,·,·,–,·,–
OCCNc1c2c(nc3ccccc13)CCCC2,–,–,–,–,–,–
CC[C@@H](CO)NC(=O)[C@H]1C=C2c3cccc4[nH]cc(c34)C[C@H]2N(C)C1,–,–,?,–,·,–
CCN1C(=O)/C(=C\c2ccc([N+](=O)[O-])s2)C(=O)NC1=S,·,?,2.51µM,?,·,?
C=CCN1CCc2cccc3c2C1Cc1ccc(O)c(O)c1-3 (stereo not given),–,·,?,?,·,?
[CH3][Hg][Cl],–,·,·,–,·,–
CCCN1CCCC2Cc3[nH]ncc3CC21 (stereo not given),0.28µM!,–,–,–,·,–
CCCCC(=O)Cl,–,·,·,–,·,–
CCC1C(=O)OC[C@H]1Cc1cncn1C (stereo not given in full),–,–,–,–,·,–
CC(=O)OCC1=C(C(=O)[O-])N2C(=O)[C@@H](NC(=O)CCC[C@@H](N)C(=O)[O-])[C@H]2SC1.[Zn+2],?,·,28µM,–,·,–
CC(C)CCNC(=O)CN1C(=O)CN=C(c2ccccc2)c2ccccc21,–,–,–,–,·,–
Fc1ccc(CCNCc2ccccc2Cl)cc1,–,–,–,–,·,–
Cc1ccc(N2C(=O)NC(=O)/C(=C/c3ccc(OC(=O)c4cccs4)cc3)C2=O)cc1,·,–,20µM,–,–,–
Cc1ccc(-n2sc3ccccc3c2=O)cc1,–,–,28.2µM,–,–,–
CCSc1nnc([C@@H](N)Cc2c[nH]c3ccccc23)o1,–,–,?,–,–,–
C[C@]12CC[C@@H]3c4ccc(O)cc4CC[C@H]3[C@@H]1C[C@@H](O)[C@@H]2O[C@@H]1O[C@H](C(=O)O)[C@@H](O)[C@H](O)[C@H]1O,–,–,22µM,–,–,–
COC(=O)[C@]1(C)CC[C@@]2(C)CC[C@@]3(C)C4=CC=C5C(=CC(=O)C(O)=C5C)[C@@]4(C)CC[C@@]3(C)C2C1 (stereo not given in full),–[12.3 µM],–,?,–,·,–
C[C@@H]1O[C@@H](O[C@H]2CC[C@]3(C=O)C4CC[C@]5(C)[C@@H](C6=CC(=O)OC6)CC[C@]5(O)[C@@H]4CC[C@]3(O)C2)[C@H](O)[C@H](O)[C@H]1O (stereo not given in full),–,–,–,–,·,–
Fc1ccc(CNCCc2ccccc2)cc1,–,–,31.6µM,–,–,–
C[C@]12CC[C@@H]3c4ccc(O)c(O)c4CC[C@H]3[C@@H]1CC[C@@H]2O,–,–,1.41µM,–,·,–
O=C1NC(=O)C(=Cc2coc3ccc(O)cc3c2=O)C(=O)N1,·,–,18µM,–,–,–
Cc1ccc2c(c1)[C@@H]1CN(C)CC[C@H]1N2,–,–,·,·,·,·
C=C(C)[C@H]1CC[C@]2(C(=O)O)CC[C@]3(C)[C@@H](CC[C@H]4[C@@]5(C)CC[C@@H](O)C(C)(C)[C@@H]5CC[C@@]43C)[C@H]12,–,–,–,–,·,–
SMILES,TDP1 block,BLM helicase inh,JMJD2E inh,RECQ1 helicase,L3MBTL1 block,APE1 inh
CN(C(=O)Oc1cccc2cccnc12)c1ccccc1,–,–,–,–,–,–
CN1CC[C@@]2(c3cccc(O)c3)Cc3nc4ccccc4cc3C[C@H]2C1,–,–,–,–,·,–
CN1CCN(c2ccc(/C=C3\C(=O)NC(=S)N(c4cccc(Br)c4)C3=O)o2)CC1,–,–,–,14.1µM,–,–
COc1ccccc1CCNCc1ccc(OC)c(OC)c1OC,–,–,5.62µM,–,–,–
CSc1nnc([C@@H](N)Cc2c[nH]c3ccccc23)o1,–,–,4.5µM,–,·,–
O=C(N/N=C/c1c(O)n(Cc2ccccc2)c(=O)[nH]c1=O)c1ccncc1,–,–,20µM,–,·,–
Cc1ccc(/C=C2\C(=O)NC(=S)N(c3cccc(F)c3)C2=O)o1,–,–,·,·,?,–
[Cd+2].[Cl-].[Cl-],–,·,·,35.5µM,·,0.794µM
O=C1NC(=S)N(c2ccc(F)cc2)C(=O)/C1=C/c1ccco1,·,3.16µM,·,·,–,0.212µM
FC(F)OC(F)(F)C(F)Cl (stereo not given),·,–,·,·,·,·
CCCCC/C=C\C/C=C\C/C=C\C/C=C\CCCC(=O)NCC(=O)O,31.6µM!,–,22.4µM!,3.55µM!,·,?
CCOC(=O)CCCc1cc[c]([Sb](=[O])([OH])[OH])cc1,0.25µM,·,·,·,·,·
O=C1NC(=S)N(c2ccc(F)cc2)C(=O)/C1=C\c1ccoc1,·,–,?,31.6µM,·,?
CN1C(=O)/C(=C\c2ccc(N3CCCCC3)o2)C(=O)NC1=S,–,–,–,–,–,–
Cc1[nH]c2ccccc2c1P(=S)(c1ccccc1)c1ccccc1,–,·,·,·,·,·
CN[C@@H](C)[C@H](O)c1ccccc1,–,?,3.5µM,–,·,–
COc1ccc(N2C(=O)NC(=O)/C(=C/c3cccc(OC(=O)c4cccs4)c3)C2=O)cc1Cl,–,–,–,–,–,–
N#CC(C#N)=Cc1ccc([N+](=O)[O-])c(O)c1,–,–,?,?,·,–
NC(Cc1ccc(N(CCCl)CCCl)cc1)C(=O)O (stereo not given),–,–,20µM!,–,·,–
COc1ccc(CCn2c(O)c(/C=N/NC(=O)c3ccncc3)c(=O)[nH]c2=O)cc1OC,–,–,10µM,–,–,–
COc1ccc(CNCCc2c[nH]c3ccccc23)c(OC)c1OC,·,–,·,·,–,–
O=C(O)c1ccc[nH]c1=S,–,–,18µM,–,–,–
COc1cc2c(cc1O)C[C@H]1c3c(cc(OC)c(O)c3-2)CCN1C,–,–,?,25.1µM,·,?
C=CCN1C(=O)/C(=C/c2ccc(Br)s2)C(=O)NC1=S,·,–,·,·,–,–
O=C(O)c1cccc2nc3ccccc3nc12,–,–,–,–,–,–
SMILES,TDP1 block,BLM helicase inh,JMJD2E inh,RECQ1 helicase,L3MBTL1 block,APE1 inh
Cc1c(O)c(=O)ccn1C,–,–,7.9µM,–,–,–
O=NN(CCO)CCO,–,·,·,–,·,–
O=C(O)CCC(=O)NCCC1=c2ccccc2=N/C1=C\c1c(O)n(Cc2ccc(F)cc2)c(=S)[nH]c1=O,35.5µM,–,?,–,–,–
COc1cc2c(cc1OC)C1C(=O)c3c(cc4c(c3O)C=CC(C)(C)O4)OC1CO2 (stereo not given),–,–,–,–,·,–
ClCC(Cl)CCl,–,·,·,–,·,–
CC[C@]1(O)CC[C@H]2[C@@H]3CCC4=CCCC[C@@H]4[C@H]3CC[C@@]21C,·,–,·,·,·,·
Cc1ccc(C=C2C(Cl)=C(Cl)C(Cl)=C2Cl)cc1,·,–,–,10µM,3.2µM,16µM
Cn1c(O)c(/C=N/NC(=O)c2ccncc2)c(=O)n(C)c1=S,·,–,31.6µM,–,·,–
CCOP(=S)(OCC)Oc1ncn(-c2ccccc2)n1,–,–,·,–,·,–
C[C@H]1CC[C@]2(NC1)O[C@H]1C[C@H]3[C@@H]4CC[C@H]5C[C@@H](O)CC[C@]5(C)[C@H]4CC[C@]3(C)[C@H]1[C@@H]2C,·,·,·,·,·,–

# Source: PubChem (National Center for Advancing Translational Sciences (NCATS))
